Where “and” joins values, the source holds several entries; their conditions need not be identical. Equal values may be shown once. Results filed as inconclusive are left out. Where a call stands in place of a potency, no number is given. Unmarked numbers belong to inactive results. Calls of active or inactive are those of the source. Calls follow the shape of the dose curve; as a rule, active = well fitted curve in the direction sought with a large enough effect; inconclusive = small, poorly fitted or top-dose-only effect, or another doubt; inactive = no such curve, though single readings can be large; an effect the other way counts as inactive or inconclusive.
What was measured:
[1] = qHTS Assay for Identifying Gametocytocidal Compounds (AID 743244);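 also: actives lower the fluorescent signal which means gametocytes are killed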; details: P. falciparum 3D7 stage III-V gametocytes, alamarBlue, 72 h; max response: active compounds read low
How it was run: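 In this qHTS viability screen, late-stage 3D7 gametocytes are incubated with compound for 72 h, then with alamarBlue for 24 h; reduced resorufin fluorescence marks killing.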

[2] = qHTS assay to identify small molecule inhibitors of chordoma cells - UCH-1 (AID 1259355); also: nearly all actives have a fitted effect of over 55% in size; also: potency is read from the fitted curve at half-maximal effect; series mostly up to about 46 µM
How it was run: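 A 48hr growth-inhibition format: each drug tested at 15 concentrations together with added auranofin, camptothecin, doxorubicin, rubitecan and topotecan, with cell viability quantified as CellTiter-Glo luminescence.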

[3] = P-glycoprotein substrates identified in KB-8-5-11 adenocarcinoma cell line, qHTS therapeutic library screen (AID 1346987); details: outcome: dose series up to 44.5 µM unless noted; also: nearly all actives have a fitted effect of over 65% in size
How it was run: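 Human cervical adenocarcinoma KB-8-5-11 cells, selected in colchicine to over-express P-gp and assayed without it, were exposed for 72 h to titrated compounds. An ATP-based luminescent viability signal gave AC50.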

[4] = qHTS assay to identify small molecule inhibitors of chordoma cells - UCH-2 (AID 1259356); also: series mostly up to about 46 µM
[5] = qHTS assay for cell viability of HEK293 cells (AID 743288); details: ATP luminescence (CellTiter-Glo), 18 h; max response: active compounds read low; also: potency is read from the fitted curve at half-maximal effect; nearly all actives have a fitted effect of over 50% in size
How it was run: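 Readout is luciferase-coupled ATP content (CellTiter-Glo luminescence, 30 min room temperature) as a measure of metabolically competent cells. Parental HEK293 cells were plated 5 h or more before compound addition, then treated 18 h at 37 C.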

Which results are given for O=C(OCc1ccccc1)c1cccnc1?
max response [1]: -1.85%; Potency [2]: inactive; Potency [3]: inactive

Which results are given for O=[N+]([O-])c1c(Cl)cccc1-c1c[nH]cc1Cl?
max response [1]: 0.263%; Potency [2]: inactive; Potency [4]: inactive

Which max response [1] does the source give for O=C(O)Cc1cc(I)c(Oc2ccc(O)c(I)c2)c(I)c1 here?
The max response was 10.9%.

And the Potency [2]?
The Potency was “inactive”.

And the Potency [3]?
The Potency was “inactive”.

What does the source list for C[C@H]1O[C@@H](O[C@H]2[C@@H](O)C[C@H](O[C@H]3[C@@H](O)C[C@H](O[C@H]4CC[C@@]5(C)[C@H](CC[C@@H]6[C@@H]5C[C@@H](O)[C@]5(C)[C@@H](C7=CC(=O)OC7)CC[C@]65O)C4)O[C@@H]3C)O[C@@H]2C)C[C@H](O)[C@@H]1O?
max response [1]: -13.6%; Potency [5]: 126 nM (active) and 50.1 nM (active); Potency [2]: 0.355 µM (active)

Which max response [1] does the source give for Cc1c(Cl)cccc1Nc1ncccc1C(=O)O here?
The max response was -5.77%.

What about the Potency [2] of the same molecule?
The Potency was “inactive”.

And the Potency [3]?
The Potency was “inactive”.

For NC(=O)OC[C@@H]1[C@H](NC(=O)/C(=N\OCC(=O)O)c2csc(N)n2)C(=O)N1S(=O)(=O)O, which max response [1] is on record?
The max response was -1.55%.

What about the Potency [2] of the same molecule?
The Potency was “inactive”.

What about the Potency [3] of the same molecule?
Its Potency is “inactive”.

With CC/C=C\C/C=C\C/C=C\C/C=C\C/C=C\CCCC(=O)O as the molecule, how does the max response [1] read?
Its max response is -4.05%.

And the Potency [2]?
Its Potency is “inactive”.

And the Potency [3]?
The Potency was “inactive”.

With NC(=O)[C@@H]1CCCN1C(=O)[C@H](Cc1cnc[nH]1)NC(=O)[C@@H]1CCC(=O)N1 as the molecule, how does the max response [1] read?
The max response was 7.17%.

And the Potency [2]?
Its Potency is “inactive”.

What about the Potency [3] of the same molecule?
Its Potency is “inactive”.

Which max response [1] does the source give for CC(C)CN(C[C@@H](O)[C@H](Cc1ccccc1)NC(=O)O[C@@H]1CCOC1)S(=O)(=O)c1ccc(N)cc1 here?
Its max response is 12.1%.

What about the Potency [2] of the same molecule?
Its Potency is “inactive”.

And the Potency [3]?
The Potency was “inactive”.

Which Potency [4] does the source give for C=C1CC[C@H](O)CC1=C/C=C1\CCC[C@]2(C)[C@@H]([C@H](C)/C=C/[C@H](C)C(C)C)CC[C@@H]12 here?
Its Potency is “inactive”.

And the Potency [3]?
The Potency was “inactive”.
